Consider 16 sequences from paper PMC10812921, “Transcriptional Coactivator BOB1 (OBF1, OCA-B) Modulates the Specificity of DNA Recognition by the POU-Domain Factors OCT1 and OCT2 in a Monomeric Configuration”.

The target of one test is POU1 (OCT1 POU domain) (human, UniProt P14859 260-458). Nature of the test: EMSA-SELEX-seq; no BOB1; 20 mM Tris-HCl pH 7.6, 140 mM NaCl, 10% glycerol, 0.5 mM EDTA, 0.05% Triton X-100, 0.1 mg/mL BSA, 0.1 mg/mL poly(dI-dC), 5 mM DTT, room temperature, 20 min; high values mean tight binding. The conditions noted are these: protein: recombinant; dsDNA, one strand shown. The method, boiled down:
(§1)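 With or without 28 ng coactivator protein, 30 ng of tagged POU-domain protein was combined with 300 ng of a PCR-amplified double-stranded random 35-nt library in 20 μL Tris–HCl pH 7.6 binding buffer for 20 min at RT. The protein came from E. coli BL21 and had been purified under denaturing conditions and renatured. Four rounds of cutting complex bands from native 6% PAGE, elution and PCR amplification preceded Illumina sequencing. The binding preference figure is the percentage of sequenced 8-mers matching a motif pattern.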

The target of the next test is T1, POU2 (OCT2 POU domain) (human, UniProt P09086 175-386).
T1 sequence: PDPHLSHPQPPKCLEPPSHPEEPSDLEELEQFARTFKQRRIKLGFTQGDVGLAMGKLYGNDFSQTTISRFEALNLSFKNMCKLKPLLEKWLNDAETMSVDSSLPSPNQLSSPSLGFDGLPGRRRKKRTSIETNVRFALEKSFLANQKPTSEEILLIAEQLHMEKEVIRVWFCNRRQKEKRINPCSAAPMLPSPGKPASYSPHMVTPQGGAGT
The description is as above. The conditions noted are these: protein: recombinant; dsDNA, one strand shown. The method, boiled down:
as §1

Test [1] concerns the target POU1 (OCT1 POU domain);BOB1 (OBF1, OCA-B) (human;human, UniProt P14859;Q16633 260-458;1-256, |). Nature of the test: EMSA-SELEX-seq; with BOB1 (ternary complex band); 20 mM Tris-HCl pH 7.6, 140 mM NaCl, 10% glycerol, 0.5 mM EDTA, 0.05% Triton X-100, 0.1 mg/mL BSA, 0.1 mg/mL poly(dI-dC), 5 mM DTT, room temperature, 20 min; high values mean tight binding. The conditions noted are these: protein: recombinant;recombinant; copies: 1;1; dsDNA, one strand shown. The essentials: as §1
A general note: Mobility shift assays separate free from complexed probe on a gel.

Test [2] deals with T2, POU2 (OCT2 POU domain);BOB1 (OBF1, OCA-B) (human;human, UniProt P09086;Q16633 175-386;1-256, |).
T2 sequence 1: T1 sequence
T2 sequence 2: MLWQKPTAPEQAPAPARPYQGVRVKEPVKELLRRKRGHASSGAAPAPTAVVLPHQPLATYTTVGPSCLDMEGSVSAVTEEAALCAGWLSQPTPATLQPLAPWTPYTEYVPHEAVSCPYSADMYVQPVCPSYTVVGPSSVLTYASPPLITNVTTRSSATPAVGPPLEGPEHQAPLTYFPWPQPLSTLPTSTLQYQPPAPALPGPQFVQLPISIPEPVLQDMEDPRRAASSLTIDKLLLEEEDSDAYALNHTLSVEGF
Described as above. The conditions noted are these: protein: recombinant;recombinant; copies: 1;1; dsDNA, one strand shown. The method, boiled down: as §1

Chain of POU1 (OCT1 POU domain) (P14859 260-458): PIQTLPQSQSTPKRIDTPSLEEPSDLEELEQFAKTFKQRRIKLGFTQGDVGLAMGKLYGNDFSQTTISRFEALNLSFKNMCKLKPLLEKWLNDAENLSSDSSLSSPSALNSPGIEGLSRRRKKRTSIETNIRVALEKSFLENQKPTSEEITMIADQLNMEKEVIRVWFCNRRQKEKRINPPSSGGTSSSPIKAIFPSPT

With ATGTGAAA, the binding signal with POU1 (OCT1 POU domain) is 0.0671 % of ANNNNAAN 8-mers; with POU2 (OCT2 POU domain) it was 0.0748 % of ANNNNAAN 8-mers; in test [1], 0.0687 % of ANNNNAAN 8-mers; in test [2], 0.0718 % of ANNNNAAN 8-mers.
Regarding AGATCAAT, the binding signal is 0.0465 % of ANNNNAAN 8-mers with POU1 (OCT1 POU domain), 0.0432 % of ANNNNAAN 8-mers with POU2 (OCT2 POU domain), 0.0355 % of ANNNNAAN 8-mers in test [1] and 0.0578 % of ANNNNAAN 8-mers in test [2].
The corresponding values for ACTTCAAC are 0.0145 % of ANNNNAAN 8-mers, 0.015 % of ANNNNAAN 8-mers, 0.0121 % of ANNNNAAN 8-mers and 0.0231 % of ANNNNAAN 8-mers.
For AACAGAAT the same measures were 0.0645 % of ANNNNAAN 8-mers, 0.0679 % of ANNNNAAN 8-mers, 0.0507 % of ANNNNAAN 8-mers and 0.0594 % of ANNNNAAN 8-mers.
For AGGTCAAG the same measures were 0.0297 % of ANNNNAAN 8-mers, 0.042 % of ANNNNAAN 8-mers, 0.0277 % of ANNNNAAN 8-mers and 0.0289 % of ANNNNAAN 8-mers.
With ACGGTAAC, the binding signal with POU1 (OCT1 POU domain) is 0.0164 % of ANNNNAAN 8-mers; in the test with POU2 (OCT2 POU domain), 0.0259 % of ANNNNAAN 8-mers; in test [1] it was 0.0144 % of ANNNNAAN 8-mers; in test [2], 0.0239 % of ANNNNAAN 8-mers.
For AGTTTAAA the same measures were 0.0881 % of ANNNNAAN 8-mers, 0.0938 % of ANNNNAAN 8-mers, 0.0808 % of ANNNNAAN 8-mers and 0.0751 % of ANNNNAAN 8-mers.
On to ATGCAAAA, for which the binding signal in the test with POU1 (OCT1 POU domain) is 1.5 % of ANNNNAAN 8-mers; in the test with POU2 (OCT2 POU domain) it was 1.17 % of ANNNNAAN 8-mers; in test [1] it was 3.15 % of ANNNNAAN 8-mers; in test [2], 3.29 % of ANNNNAAN 8-mers.
For AGCGAAAA the same measures were 0.0389 % of ANNNNAAN 8-mers, 0.0386 % of ANNNNAAN 8-mers, 0.0418 % of ANNNNAAN 8-mers and 0.033 % of ANNNNAAN 8-mers.
ACATAAAC: the binding signal with POU1 (OCT1 POU domain) is 0.087 % of ANNNNAAN 8-mers; with POU2 (OCT2 POU domain), 0.106 % of ANNNNAAN 8-mers; in test [1], 0.0652 % of ANNNNAAN 8-mers; in test [2] it was 0.0751 % of ANNNNAAN 8-mers.
For AAGCGAAT the same measures were 0.0538 % of ANNNNAAN 8-mers, 0.0541 % of ANNNNAAN 8-mers, 0.0531 % of ANNNNAAN 8-mers and 0.0429 % of ANNNNAAN 8-mers.
In the case of AAAAAAAA, the binding signal with POU1 (OCT1 POU domain) was 0.11 % of ANNNNAAN 8-mers; in the test with POU2 (OCT2 POU domain), 0.193 % of ANNNNAAN 8-mers; in test [1], 0.174 % of ANNNNAAN 8-mers; in test [2] it was 0.13 % of ANNNNAAN 8-mers.
For ACATTAAG the same measures were 0.095 % of ANNNNAAN 8-mers, 0.0875 % of ANNNNAAN 8-mers, 0.0539 % of ANNNNAAN 8-mers and 0.0487 % of ANNNNAAN 8-mers.
As to AAGCGAAG, the binding signal in the test with POU1 (OCT1 POU domain) is 0.0271 % of ANNNNAAN 8-mers; in the test with POU2 (OCT2 POU domain) it was 0.027 % of ANNNNAAN 8-mers; in test [1], 0.0238 % of ANNNNAAN 8-mers; in test [2], 0.0231 % of ANNNNAAN 8-mers.
For AATGTAAT the same measures were 0.169 % of ANNNNAAN 8-mers, 0.181 % of ANNNNAAN 8-mers, 0.109 % of ANNNNAAN 8-mers and 0.137 % of ANNNNAAN 8-mers.
The corresponding values for AGGGAAAA are 0.205 % of ANNNNAAN 8-mers, 0.119 % of ANNNNAAN 8-mers, 0.28 % of ANNNNAAN 8-mers and 0.119 % of ANNNNAAN 8-mers.
